Laboratory results from PubChem BioAssay.
Values joined by “and” are separate entries in the source; they are usually repeats but may differ in a detail not shown here. Identical values can stand only once. Results filed as inconclusive are left out. Active and inactive are the calls of the source. Rule as the data show it, unless noted: active = inhibition above about 80%; inactive = the rest.

Experiments:
[1] = growth inhibition of DIPG glioma cells, dose response, cell-based, SU-DIPG-XIII, MIPE5.0, CellTiter-Glo, qHTS (AID 1347064; cut-off not given, nearly all actives have AC50 up to about 23 µM;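 as to AC50: cells exposed to compound for 48 hours before the viability read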); conditions: SU-DIPG-XIII viability, CellTiter-Glo ATP luminescence
[2] = viability loss in pontine glioma line – cell-based, SU-DIPG-XXV, MIPE5.0, CellTiter-Glo, qHTS, dose response (AID 1347065; cut-off not given, nearly all actives have AC50 up to about 26 µM;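 also: cells exposed to compound for 48 hours before ATP readout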); conditions: CellTiter-Glo ATP luminescence
[3] = JHH-DIPG-1 glioma cell viability, MIPE5.0 library, CellTiter-Glo luminescence, qHTS (AID 1347067; cut-off not given, nearly all actives have AC50 up to about 26 µM;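 also: cells exposed to compound for 48 hours before readout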); conditions: JHH-DIPG-1 glioma viability, CellTiter-Glo ATP luminescence
[4] = SU-DIPG-XXV glioma cell viability, MIPE5.0 library, qHTS (AID 1347068; cut-off not given, nearly all actives have IC50 up to about 30 µM)
[5] = sensitizers of A549 cells to miR-34 induction, primary screen, imaging, A549 dox-inducible miR-34, nuclei and caspase counts (AID 1347080;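 active = compounds whose cell count with miR-34 switched on is under 0.7 times the count with it off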); conditions: A549 miR-34 inducible, Hoechst nuclei count, 48 h
[6] = survival rescue of mitochondrial mutant cells in low glucose, primary screen, MELAS cybrids, Rieske KO mouse fibroblasts, CellTiter-Glo (AID 1508586;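 active = mean z-score across replicates of 1.96 or higher in either the MELAS or the Rieske mutant cell line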;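 also: z relative to plate mean and SD of compound and empty wells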)
[7] = SU-DIPG-VI glioma cell viability, MIPE4.0 library, CellTiter-Glo luminescence, qHTS (AID 1347066; cut-off not given, nearly all actives have AC50 up to about 30 µM;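 also: cells exposed to compound for 48 hours before readout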); conditions: CellTiter-Glo ATP luminescence
[8] = LFS_MB_P medulloblastoma growth inhibition, cell-based, chromothripsis tumors, cisplatin or BGB combos (AID 1671449); conditions: LFS_MB_P medulloblastoma cells;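 also: cells exposed for 96 hours; 0% = vehicle DMSO and 100% = killing by high DMSO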
[9] = HDN33 neuroblastoma growth inhibition, cell-based, chromothripsis tumors, cisplatin or BGB combos (AID 1671450); conditions: HDN33 neuroblastoma cells, stronger effect = higher value;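 also: cells exposed to compound for four days; 0% = vehicle DMSO and 100% = cell killing by high DMSO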
[10] = ICB984 medulloblastoma cell growth inhibition, synergistic combos for chromothripsis tumors, cisplatin or BGB combos (AID 1671451; call rule not given here;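 also: cells exposed for 96 hours before readout; 0% = vehicle DMSO and 100% = killing by high DMSO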); conditions: ICB984 medulloblastoma cells, drug combinations, stronger effect = higher value
[11] = LFS_MB_1R medulloblastoma cell growth inhibition, synergistic combos for chromothripsis tumors, cisplatin or BGB combos (AID 1671452); conditions: LFS_MB_1R medulloblastoma cells, stronger effect = higher value;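 also: cells exposed for 96 hours before readout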
[12] = HTB85 osteosarcoma cell growth inhibition, synergistic combos for chromothripsis tumors, BGB or cisplatin IC20 combos (AID 1671453); conditions: HTB85 osteosarcoma cells, drug combinations, stronger effect = higher value;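 also: cells exposed for 96 hours before readout; 0% = vehicle DMSO and 100% = high DMSO killing control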
[13] = CRL2098 osteosarcoma cell growth inhibition, synergistic combos for chromothripsis tumors, BGB or cisplatin IC20 combos (AID 1671454); conditions: CRL2098 osteosarcoma cells, drug combinations, stronger effect = higher value;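 also: cells exposed for 96 h before readout; 0% = vehicle DMSO and 100% = killing by high DMSO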
[14] = HD-MB03 medulloblastoma cell growth inhibition, synergistic combos for chromothripsis tumors, BGB or cisplatin IC20 combos (AID 1671455; in the data active = inhibition above about 83%;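 also: 0% = vehicle DMSO and 100% = high DMSO as cytotoxic control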); conditions: HD-MB03 medulloblastoma cells, stronger effect = higher value
[15] = UWB1.289 ovarian carcinoma cell growth inhibition, synergistic combos for chromothripsis tumors, BGB or cisplatin combos (AID 1671456); conditions: UWB1.289 ovarian carcinoma cells, stronger effect = higher value;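 also: cells exposed to compound for four days; 0% = vehicle DMSO and 100% = killing by high DMSO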
[16] = LFS_MB_2R medulloblastoma cell growth inhibition, synergistic combos for chromothripsis tumors, cisplatin combos (AID 1671457); conditions: LFS_MB_2R medulloblastoma cells, stronger effect = higher value;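 also: cells exposed to compound for four days before readout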
[17] = MDA-MB-436 breast carcinoma cell growth inhibition, synergistic combos for chromothripsis tumors, BGB or cisplatin combos (AID 1671458; call rule not given here;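 also: cells exposed for 96 hours; 0% = vehicle DMSO and 100% = killing by high DMSO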); conditions: MDA-MB-436 breast carcinoma growth inhibition, drug combinations, stronger effect = higher value
[18] = UWB1.289_BRCA1 ovarian cancer growth, cell-based, BGB or cisplatin combinations (AID 1671459); conditions: UWB1.289 BRCA1 ovarian carcinoma, drug combinations, stronger effect = higher value
[19] = human astrocyte viability loss, single and combined drugs, cytotoxicity control for chromothriptic childhood tumor combination screen, cell-based, BGB or cisplatin IC20 combos (AID 1671460); conditions: Human astrocytes, drug combinations, stronger effect = higher value;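 also: cells exposed to compounds for 96 hours before viability readout; 0% = vehicle and 100% = killing control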
[20] = growth inhibition of BT084 medulloblastoma cells, cell-based, ICGC_MB145, cisplatin and BGB IC40 combos (AID 1671461); conditions: drug combinations, stronger effect = higher value;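 also: cells exposed to drugs for 96 hours; 0% = vehicle DMSO and 100% = high DMSO full killing control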
[21] = growth inhibition of RCMB18 medulloblastoma cells, cell-based, cisplatin and BGB IC40 combos (AID 1671462); conditions: stronger effect = higher value;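 also: cells exposed to compound for four days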
[22] = growth inhibition of CRL1545 osteosarcoma cells, cell-based, cisplatin and BGB IC20 combos (AID 1671464); conditions: stronger effect = higher value;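 also: cells exposed to compound for 96 hours before readout; 0% = vehicle DMSO and 100% = high DMSO killing control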
[23] = stronger effect = lower value, cell number ratio, induced over uninduced
[24] = measured here: relative caspase fold change +Dox/-Dox
[25] = measured here: total cells with miR-34 induction, stronger effect = lower value
[26] = measured here: total cells without miR-34 induction
[27] = MELAS cybrid survival, CellTiter-Glo 48 h, stronger effect = higher value
[28] = Rieske KO mouse fibroblast survival, CellTiter-Glo 72 h
[29] = measured here: combination with BGB IC40, at 0.05 µM
[30] = measured here: with BGB IC20 combination, at 0.5 µM
[31] = measured here: with cisplatin IC20 combination, at 0.5 µM
[32] = measured here: combination with cisplatin, at 0.5 µM
[33] = measured here: combination with cisplatin, at 5 µM

## CN(C)C(=O)c1cc2cnc(Nc3ccc(N4CCNCC4)cn3)nc2n1C1CCCC1
[1]
  outcome: inactive
[2]
  outcome: inactive
[3]
  outcome: inactive
[4]
  outcome: inactive
[5]; [23]
  fold change: 1 (inactive)
[5]; [24]
  fold change: 0.436
[5]; [25]
  cell count: 5240
[5]; [26]
  cell count: 5220
[6]; [27]
  z-score: -0.462 (inactive)
[6]; [28]
  z-score: -0.582

## Cc1cc(-c2cnn3c(NCC4CC(C)(O)C4)cc(Oc4cccnc4)nc23)ccc1C(=O)NC1CC1 (centres undefined)
[1]
  outcome: inactive
[2]
  AC50: 1.48 µM (active)
[4]
  outcome: inactive

## COc1cc(N2CCN(C)CC2)ccc1Nc1nccc(-c2cn(C)c3cnccc23)n1
[1]
  AC50: 10.5 µM (active)
[2]
  AC50: 13.2 µM (active)
[3]
  AC50: 18.6 µM (active)
[4]
  outcome: inactive
[5]; [23]
  fold change: 0.785 (inactive)
[5]; [24]
  fold change: 1.02
[5]; [25]
  cell count: 4990
[5]; [26]
  cell count: 6360
[6]; [27]
  z-score: 1.95 (inactive)
[6]; [28]
  z-score: -5.23

## CN(C)S(=O)(=O)c1ccc2c(c1)C(=Cc1cc3c([nH]1)CCCC3)C(=O)N2
[1]
  outcome: inactive
[7]
  outcome: inactive

## CSC[C@H]1CN(Cc2c[nH]c3c(N)ncnc23)C[C@@H]1O
[1]
  outcome: inactive
[3]
  outcome: inactive
[4]
  outcome: inactive

## CCOCc1nc2c(N)nc3ccccc3c2n1CC(C)(C)O
[1]
  outcome: inactive
[2]
  outcome: inactive
[4]
  outcome: inactive

## COC1CCN(C(=O)c2cc(Cc3n[nH]c(=O)c4ccccc34)ccc2F)CC1
[1]
  outcome: inactive
[2]
  outcome: inactive
[3]
  outcome: inactive
[4]
  outcome: inactive
[5]; [23]
  fold change: 0.934 (inactive)
[5]; [24]
  fold change: 0.846
[5]; [25]
  cell count: 6330
[5]; [26]
  cell count: 6780
[6]; [27]
  z-score: -0.18 (inactive)
[6]; [28]
  z-score: -0.126
[8]; at 0.5 µM, stronger effect = higher value
  inhibition: -12.1% (inactive) and -16.1% (inactive)
[8]; measured here: combination with BGB IC20, at 0.005 µM
  inhibition: -30.7% and -15.3%
[8]; measured here: combination with BGB IC40, at 0.005 µM
  inhibition: -38.1% and -33.1%
[8]; [29]
  inhibition: -30.5% and -42.3%
[8]; measured here: combination with cisplatin, at 0.5 µM, stronger effect = higher value
  inhibition: -37.8% and -19.2%
[8]; measured here: combination with cisplatin, at 5 µM, stronger effect = higher value
  inhibition: -40.5% and -57.1%
[9]; BGB combo, at 5 µM
  inhibition: -13.6% and 13.4%
[9]; at 0.5 µM
  inhibition: -10.1% (inactive) and -7.74% (inactive)
[9]; cisplatin combo, at 5 µM
  inhibition: 23.9% and 26%
[9]; [30]
  inhibition: -20.4% and -10.8%
[9]; [31]
  inhibition: 5.53% and -9.06%
[9]; single agent, at 5 µM
  inhibition: 14.4% and 38.9%
[10]; BGB IC20 combo, at 0.005 µM
  inhibition: -4.23% and -19.5%
[10]; BGB IC40 combo, at 0.005 µM
  inhibition: -0.687% and -29.1%
[10]; BGB IC40 combo, at 0.05 µM
  inhibition: -13.2% and -21.3%
[10]; at 0.5 µM
  inhibition: -24.6% (inactive) and -24.2% (inactive)
[10]; cisplatin combo, at 0.05 µM
  inhibition: -19% and -25.6%
[10]; cisplatin combo, at 0.5 µM
  inhibition: -40.6% and -12.4%
[10]; cisplatin combo, at 5 µM
  inhibition: -8.06% and -25.7%
[10]; measured here: 5 uM single agent, at 5 µM
  inhibition: 0.595% and -12.2%
[11]; at 0.5 µM
  inhibition: -26.2% (inactive) and -13.9% (inactive)
[11]; [29]
  inhibition: -15.2% and -8.03%
[11]; [32]
  inhibition: -30.2% and -13%
[11]; [33]
  inhibition: -19.4% and -3.56%
[12]; at 0.5 µM
  inhibition: -11.4% (inactive) and 6.36% (inactive)
[12]; measured here: with BGB IC20, at 0.5 µM
  inhibition: -12.2% and -3.86%
[12]; measured here: with BGB IC20, at 5 µM
  inhibition: 12.4% and 5.4%
[12]; measured here: with cisplatin IC20, at 0.5 µM
  inhibition: -10.7% and 2.43%
[12]; measured here: with cisplatin IC20, at 5 µM
  inhibition: 15.8% and -12.3%
[12]; single agent, at 5 µM
  inhibition: 16.7% and 8.18%
[13]; at 0.5 µM
  inhibition: -48.1% (inactive) and -65.8% (inactive)
[13]; measured here: combination with BGB at IC20, at 0.5 µM
  inhibition: -70.3% and -24.2%
[13]; measured here: combination with cisplatin at IC20, at 0.5 µM
  inhibition: -35.2% and -114%
[14]; at 0.5 µM
  inhibition: -3.93% (inactive) and -2.04% (inactive)
[14]; measured here: combo with BGB at IC20, at 0.5 µM
  inhibition: -9.33% and -8.78%
[14]; measured here: combo with cisplatin at IC20, at 0.5 µM
  inhibition: 4.14% and 1.92%
[15]; at 0.5 µM
  inhibition: -6.03% (inactive) and 1.25% (inactive)
[15]; measured here: inhibition with BGB combination, at 0.05 µM
  inhibition: -33.1% and -12.4%
[15]; measured here: inhibition with cisplatin combination, at 0.05 µM
  inhibition: -15.7% and -19.5%
[16]; at 0.5 µM
  inhibition: -18.3% (inactive) and -16.9% (inactive)
[16]; [32]
  inhibition: -12.3% and -23.2%
[16]; [33]
  inhibition: -8.19% and -16.7%
[17]; at 0.5 µM
  inhibition: -6.48% (inactive) and 5.83% (inactive)
[17]; measured here: BGB combination, at 0.5 µM
  inhibition: -20.6% and -13.1%
[17]; measured here: BGB combination, at 5 µM
  inhibition: -22% and -12.5%
[17]; measured here: cisplatin combination, at 0.5 µM
  inhibition: -7.18% and 13.4%
[17]; measured here: cisplatin combination, at 5 µM
  inhibition: 19.7% and 25.3%
[18]; BGB combination, concentration series, at 5 µM
  inhibition: -17.2% and 8.15%
[18]; at 0.5 µM
  inhibition: -15.2% (inactive) and 1.82% (inactive)
[18]; cisplatin combination, concentration series, at 5 µM
  inhibition: 1.96% and 12.2%
[19]; at 0.5 µM
  inhibition: -2.67% (inactive) and 18.6% (inactive)
[19]; measured here: combo with BGB IC20, at 0.5 µM
  inhibition: -0.687% and 1.82%
[19]; measured here: combo with cisplatin IC20, at 0.5 µM
  inhibition: -3.5% and 25%
[20]; at 0.5 µM
  inhibition: -21.1% (inactive) and -16.8% (inactive)
[20]; cisplatin combination, at 0.5 µM
  inhibition: -20.5% and -64%
[20]; cisplatin combination, at 5 µM
  inhibition: -29.9% and -19.1%
[20]; measured here: BGB IC40 combination 0.05 uM, at 0.05 µM
  inhibition: -40% and -3%
[20]; single agent, at 5 µM
  inhibition: -18% and 3.41%
[21]; at 0.5 µM
  inhibition: -19.3% (inactive) and -19.5% (inactive)
[21]; cisplatin combo, at 5 µM
  inhibition: -5.98% and -18.2%
[21]; measured here: BGB IC40 combination, at 0.05 µM
  inhibition: -15.8% and -4.12%
[21]; [32]
  inhibition: -25.7% and -45.6%
[21]; single agent, at 5 µM
  inhibition: -29.2% and -17.7%
[22]; at 0.5 µM
  inhibition: 8.49% (inactive) and 7.34% (inactive)
[22]; [30]
  inhibition: -9.33% and -2.37%
[22]; [31]
  inhibition: 16.1% and 10.8%
[22]; single agent, at 0.05 µM
  inhibition: 5.73% and -15.4%
[22]; single agent, at 5 µM
  inhibition: 42.8% and 34.1%
